# Measurements as given in PubChem BioAssay (NCATS).
# A number with no mark means an inactive call. Inconclusive results are not listed. Where a call stands in place of a potency, no number is given. The source made the active and inactive calls. Unless noted, the call rests on the fitted dose curve; in most records, active means well fitted curve in the direction sought with a large enough effect; inconclusive means small, poorly fitted or top-dose-only effect, or another doubt; inactive means no such curve, though single readings can be large; an effect the other way counts as inactive or inconclusive.
# How the values were obtained:
# JEG-3 = assay: Primary qHTS to identify gynecologic anti-cancer compounds using libraries of approved drugs and bioactive compounds (AID 1345084); conditions: Gynecologic cancer cell panel viability, ATPlite luminescence, 48 h; series mostly up to 57.5 µM; further: nearly all actives have a fitted effect of over 55% in size; further: potency means the concentration at half of the fitted maximal effect
# Outline: (§1)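 In this quantitative HTS, cell killing is estimated from loss of ATP-dependent luciferase light. Cells see five compound concentrations over a 48 h exposure.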
# OV90 = assay: as above; conditions: Gynecologic cancer cell panel viability, ATPlite luminescence, 48 h; series mostly up to 57.5 µM
# Outline: as §1
# PA-1 = assay: as above; conditions: Gynecologic cancer cell panel viability, ATPlite luminescence, 48 h; series mostly up to 57.5 µM
# Outline: as §1
# SKOV3 = assay: as above; conditions: Gynecologic cancer cell panel viability, ATPlite luminescence, 48 h; series mostly up to 57.5 µM
# Outline: as §1
# Tov-21-G = assay: as above; conditions: Gynecologic cancer cell panel viability, ATPlite luminescence, 48 h; series mostly up to 57.5 µM
# Outline: as §1
# Tov112D = assay: as above; conditions: Gynecologic cancer cell panel viability, ATPlite luminescence, 48 h; series mostly up to 57.5 µM
# Outline: as §1
# [1] = Drug repurposing screens with cells derived from glioblastoma tumor samples (AID 1345199); conditions: GBM patient neurospheres viability, ATP luminescence, 48 h; further: nearly all actives have a fitted effect of over 40% in size; further: potency means the concentration at half of the fitted maximal effect
# Outline: (§2)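 Primary testing used CD133+ neurospheres from four GBM patients, seven concentrations, 48 h exposure and ATP-based viability; confirmation added three slower-growing patient lines.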
# astro = assay: as above; conditions: viability, ATP luminescence, 48 h; series mostly up to 45.9 µM
# Outline: as §2
# [2] = qHTS assay to identify inhibitors of the type 1 interferon - major histocompatibility complex class I in skeletal muscle: Counter screen cell viability and HiBit confirmation (AID 1347412); conditions: iHSKM muscle cells + IFN-b, HiBiT or CellTiter-Glo, 24 h, at 45.9 µM (top of the series); further: nearly all actives have a fitted effect of over 60% in size
# Outline: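 Luminescence read-out: Nano-Glo HiBiT lytic signal from C-terminally HiBiT-tagged HLA-B in CRISPR-edited human myoblasts, plus CellTiter Glo ATP as viability counter screen. IFN-beta 4.0 ng/ml; 24 hrs treatment at 37 C, 5% CO2.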
# [3] = biological target: Nuclear receptor subfamily 1 group I member 2 (Rattus norvegicus) (UniProt Q9R1A7); assay: qHTS assay for small molecule activators of the rat pregnane X receptor (rPXR) signaling pathway (AID 651751; call rule not given here); conditions: rPXR reporter cells, luciferase (One-Glo), 24 h
# Sequence of Nuclear receptor subfamily 1 group I member 2 (Rattus norvegicus) (Q9R1A7 whole entry, looked up): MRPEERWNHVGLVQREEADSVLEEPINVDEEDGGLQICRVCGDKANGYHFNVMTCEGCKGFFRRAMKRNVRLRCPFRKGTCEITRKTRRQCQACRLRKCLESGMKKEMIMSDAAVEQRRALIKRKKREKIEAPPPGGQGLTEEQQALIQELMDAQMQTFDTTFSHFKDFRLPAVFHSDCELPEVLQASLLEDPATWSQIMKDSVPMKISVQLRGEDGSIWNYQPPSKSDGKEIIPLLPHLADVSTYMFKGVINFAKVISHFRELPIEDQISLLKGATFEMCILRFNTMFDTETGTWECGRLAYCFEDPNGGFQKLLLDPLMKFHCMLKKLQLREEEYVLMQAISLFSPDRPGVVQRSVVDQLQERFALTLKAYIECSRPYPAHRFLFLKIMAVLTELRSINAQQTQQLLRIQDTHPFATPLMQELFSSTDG
# [4] = at 20 µM (top of the series), tumour line C
# [5] = at 21.2 µM (top of the series), tumour line B
# [6] = at 21.2 µM (top of the series), tumour line D
# [7] = at 21.3 µM (top of the series), tumour line A
# [8] = at 45.9 µM (top of the series), tumour line B
# [9] = at 45.9 µM (top of the series), tumour line D
# [10] = at 46 µM (top of the series), tumour line A
# [11] = at 46.1 µM (top of the series), tumour line C
smiles,measurement,setting,value
CCC(=O)O[C@]1(C(=O)SCF)[C@H](C)C[C@H]2[C@@H]3C[C@H](F)C4=CC(=O)C=C[C@]4(C)[C@@]3(F)[C@@H](O)C[C@@]21C,Potency,JEG-3,inactive
same,Potency,OV90,inactive
same,Potency,PA-1,inactive
same,Potency,SKOV3,inactive
same,Potency,Tov-21-G,inactive
same,Potency,Tov112D,inactive
same,"activity, negative = cell killing",[1]; [4],-9.5%
same,"activity, negative = cell killing",[1]; [5],-18.7%
same,"activity, negative = cell killing",[1]; [6],13.1%
same,"activity, negative = cell killing",[1]; [7],-14.8%
same,Potency,astro,inactive
same,"activity change, negative = inhibition",[2]; HiBiT,-26.7%
same,"activity change, negative = inhibition",[2]; Viability,10%
Cc1nnc(NS(=O)(=O)c2ccc(N)cc2)s1,Potency,JEG-3,inactive
same,Potency,OV90,inactive
same,Potency,PA-1,inactive
same,Potency,SKOV3,inactive
same,Potency,Tov-21-G,inactive
same,Potency,Tov112D,inactive
same,"activity, negative = cell killing",[1]; [8],4.69%
same,"activity, negative = cell killing",[1]; [9],17.1%
same,"activity, negative = cell killing",[1]; [10],7.16%
same,"activity, negative = cell killing",[1]; [11],5.44%
same,max response,[3],-0.291%
Nc1nc(N)nc(-c2cc(Cl)ccc2Cl)n1,Potency,JEG-3,inactive
same,Potency,OV90,inactive
same,Potency,PA-1,inactive
same,Potency,SKOV3,inactive
same,Potency,Tov-21-G,inactive
same,Potency,Tov112D,inactive
same,"activity, negative = cell killing",[1]; [8],1.99%
same,"activity, negative = cell killing",[1]; [9],7.54%
same,"activity, negative = cell killing",[1]; [11],13.1%
same,Potency,astro,inactive
C[C@@H]1CN(c2c(F)c(N)c3c(=O)c(C(=O)O)cn(C4CC4)c3c2F)C[C@H](C)N1,Potency,JEG-3,inactive
same,Potency,OV90,inactive
same,Potency,PA-1,inactive
same,Potency,SKOV3,inactive
same,Potency,Tov-21-G,inactive
same,Potency,Tov112D,inactive
same,"activity, negative = cell killing",[1]; [8],-1.03%
same,"activity, negative = cell killing",[1]; [9],-17%
same,"activity, negative = cell killing",[1]; [10],-8%
same,"activity, negative = cell killing",[1]; [11],-3.77%
same,Potency,astro,inactive
CN1CCN(c2c(F)cc3c(=O)c(C(=O)O)cn(CCF)c3c2F)CC1,Potency,JEG-3,inactive
same,Potency,OV90,inactive
same,Potency,PA-1,inactive
same,Potency,SKOV3,inactive
same,Potency,Tov-21-G,inactive
same,Potency,Tov112D,inactive
same,"activity, negative = cell killing",[1]; [8],-2.67%
same,"activity, negative = cell killing",[1]; [9],-2.82%
same,"activity, negative = cell killing",[1]; [10],-15.5%
same,"activity, negative = cell killing",[1]; [11],-9.27%
same,Potency,astro,inactive
CN(C)CCc1c[nH]c2ccc(C[C@H]3COC(=O)N3)cc12,Potency,JEG-3,inactive
same,Potency,OV90,inactive
same,Potency,PA-1,inactive
same,Potency,SKOV3,inactive
same,Potency,Tov-21-G,inactive
same,Potency,Tov112D,inactive
same,"activity, negative = cell killing",[1]; [8],-19.9%
same,"activity, negative = cell killing",[1]; [9],-11%
same,"activity, negative = cell killing",[1]; [11],4.56%
same,Potency,astro,inactive
OC(Cn1cncn1)(Cn1cncn1)c1ccc(F)cc1F,Potency,JEG-3,inactive
same,Potency,OV90,inactive
same,Potency,PA-1,inactive
same,Potency,SKOV3,inactive
same,Potency,Tov-21-G,inactive
same,Potency,Tov112D,inactive
same,"activity, negative = cell killing",[1]; [8],-6.67%
same,"activity, negative = cell killing",[1]; [9],-19.6%
same,"activity, negative = cell killing",[1]; [10],-17.5%
same,"activity, negative = cell killing",[1]; [11],-6.89%
same,Potency,astro,inactive
same,max response,[3],4.95%
Cc1onc(-c2ccccc2Cl)c1C(=O)N[C@@H]1C(=O)N2[C@@H]1SC(C)(C)[C@@H]2C(=O)O,Potency,JEG-3,inactive
same,Potency,OV90,inactive
same,Potency,PA-1,inactive
same,Potency,SKOV3,inactive
same,Potency,Tov-21-G,inactive
same,Potency,Tov112D,inactive
same,"activity, negative = cell killing",[1]; [4],1.94%
same,"activity, negative = cell killing",[1]; [5],-1.92%
same,"activity, negative = cell killing",[1]; [6],-24.2%
same,Potency,astro,inactive
CNCC[C@H](Oc1cccc2ccccc12)c1cccs1,Potency,JEG-3,inactive
same,Potency,OV90,28.2 µM (active)
same,Potency,PA-1,inactive
same,Potency,SKOV3,20 µM (active)
same,Potency,Tov-21-G,inactive
same,Potency,Tov112D,inactive
same,"activity, negative = cell killing",[1]; [11],-0.487%
same,Potency,[1]; tumour line A,3.55 µM (active)
same,Potency,[1]; tumour line B,28.2 µM (active)
same,Potency,[1]; tumour line D,17.8 µM (active)
same,Potency,astro,28.2 µM (active)
O=S(=O)(O)CCS,Potency,JEG-3,inactive
same,Potency,OV90,inactive
same,Potency,PA-1,inactive
same,Potency,SKOV3,inactive
same,Potency,Tov-21-G,inactive
same,Potency,Tov112D,inactive
same,"activity, negative = cell killing",[1]; [8],-4.82%
same,"activity, negative = cell killing",[1]; [9],-6.41%
same,"activity, negative = cell killing",[1]; [10],-21.8%
same,"activity, negative = cell killing",[1]; [11],-18%
same,Potency,astro,inactive
C[C@@H](CN1CC(=O)NC(=O)C1)N1CC(=O)NC(=O)C1,Potency,JEG-3,inactive
same,Potency,OV90,inactive
same,Potency,PA-1,inactive
same,Potency,SKOV3,inactive
same,Potency,Tov-21-G,inactive
same,Potency,Tov112D,inactive
same,"activity, negative = cell killing",[1]; [8],-2.51%
same,"activity, negative = cell killing",[1]; [9],-10.3%
same,"activity, negative = cell killing",[1]; [11],-0.792%
same,Potency,astro,inactive
CC1(C)[C@H](C(=O)O)N2C(=O)C[C@H]2S1(=O)=O,Potency,JEG-3,inactive
same,Potency,OV90,inactive
same,Potency,PA-1,inactive
same,Potency,SKOV3,inactive
same,Potency,Tov-21-G,inactive
same,Potency,Tov112D,inactive
same,"activity, negative = cell killing",[1]; [8],1.79%
same,"activity, negative = cell killing",[1]; [9],-3.83%
same,"activity, negative = cell killing",[1]; [10],-4.41%
same,"activity, negative = cell killing",[1]; [11],9.89%
same,Potency,astro,inactive
COc1cnc(NS(=O)(=O)c2ccc(N)cc2)nc1,Potency,JEG-3,inactive
same,Potency,OV90,inactive
same,Potency,PA-1,inactive
same,Potency,SKOV3,inactive
same,Potency,Tov-21-G,inactive
same,Potency,Tov112D,inactive
same,"activity, negative = cell killing",[1]; [4],-10.8%
same,"activity, negative = cell killing",[1]; [5],-19.1%
same,"activity, negative = cell killing",[1]; [6],-2.41%
same,"activity, negative = cell killing",[1]; [7],-32%
same,Potency,astro,inactive
N[C@@H](C(=O)N[C@@H]1C(=O)N2C(C(=O)O)=C(Cl)CS[C@H]12)c1ccccc1,"activity change, negative = cytotoxicity",JEG-3,1.47% [at 11.6 µM]
same,"activity change, negative = cytotoxicity",OV90,0.914% [at 11.6 µM]
same,"activity change, negative = cytotoxicity",PA-1,14.4% [at 11.6 µM]
same,"activity change, negative = cytotoxicity",SKOV3,12.2% [at 11.6 µM]
same,"activity change, negative = cytotoxicity",Tov-21-G,0.747% [at 11.6 µM]
same,"activity change, negative = cytotoxicity",Tov112D,2.46% [at 11.6 µM]
same,"activity, negative = cell killing",[1]; [8],-8.97%
same,"activity, negative = cell killing",[1]; [9],11.2%
same,"activity, negative = cell killing",[1]; [11],7.75%
same,Potency,astro,inactive
CC(C)(Sc1cc(C(C)(C)C)c(O)c(C(C)(C)C)c1)Sc1cc(C(C)(C)C)c(O)c(C(C)(C)C)c1,Potency,JEG-3,inactive
same,Potency,OV90,inactive
same,Potency,PA-1,inactive
same,Potency,SKOV3,inactive
same,Potency,Tov-21-G,inactive
same,Potency,Tov112D,inactive
same,"activity, negative = cell killing",[1]; [4],-9.49%
same,"activity, negative = cell killing",[1]; [5],-22%
same,Potency,[1]; tumour line A,4.47 µM (active)
same,Potency,astro,inactive
CCOC(=O)c1ccc(OC(=O)CCCCCN=C(N)N)cc1,Potency,JEG-3,inactive
same,Potency,OV90,inactive
same,Potency,PA-1,inactive
same,Potency,SKOV3,inactive
same,Potency,Tov-21-G,inactive
same,Potency,Tov112D,inactive
same,"activity, negative = cell killing",[1]; [4],-4.52%
same,"activity, negative = cell killing",[1]; [5],-7.17%
same,"activity, negative = cell killing",[1]; [6],-2.23%
same,"activity, negative = cell killing",[1]; [7],-25.1%
same,Potency,astro,inactive
